Source: PubChem (Broad Institute)
Only a sample is shown.
aSyn 5UTR act: Activators via SNCA 5'UTR binding, MLPCN. alpha-synuclein 5'UTR reporter, activators screen. activity score, % (tested at 7.5 µM), hits read low. 300,000 tested, 7.1% active; in the data active = activity score below about -60%
Of the large screens only hits and unclear results are named; the others gave an inactive call.

Cc1cccc(NC(=O)Nc2ccc(C)c(C)c2)n1	aSyn 5UTR act -119.9
COc1ccc(NC(=S)NC(=O)C2CCCCC2)cc1	aSyn 5UTR act -86
Cc1nc(-c2ccc(C(=O)Nc3cccc(Br)c3)cc2)cs1	aSyn 5UTR act -143
CC(=O)c1csc(COc2ccccc2)n1	aSyn 5UTR act -109
Nc1c(-c2cccc(Cl)c2)cnc2c(-c3ccccc3)cnn12	aSyn 5UTR act -243.3
COc1cccc(NC(=O)CSc2nnc(-c3ccc(C)cc3)o2)c1	aSyn 5UTR act -114
O=C(Nc1ccc(F)cc1)c1cc2cc(Cl)ccc2[nH]1	aSyn 5UTR act -62
O=c1/c(=C/c2ccc([N+](=O)[O-])cc2)sc2n1CCCN=2	aSyn 5UTR act -173
Cc1sc(NC(=S)Nc2ccc(F)cc2)c(C(N)=O)c1C	aSyn 5UTR act -87
Cn1nccc1C(=O)N/N=C/c1c(O)ccc2ccccc12	none
C/C(=N/NC(=O)c1ccoc1C)C12CC3CC(CC(C3)C1)C2	aSyn 5UTR act -158
O=C(c1ccco1)N1CCN(c2nc3ccsc3c(=O)s2)CC1	aSyn 5UTR act -97.7
CN1CCC(=NNC(=O)C(=O)Nc2ccc(F)cc2)CC1	aSyn 5UTR act -92.5
CC(=O)Nc1ccc(C(=O)Nc2cc(C)on2)cc1	aSyn 5UTR act -85.4
CC(C)(C)c1csc(NC(=O)c2ccccc2O)n1	aSyn 5UTR act -141
CCc1ccc(NC(=O)c2cnc3scc(C)n3c2=O)cc1	aSyn 5UTR act -247
Fc1ccc(-c2nnn(Cc3ccccc3Cl)n2)cc1	aSyn 5UTR act -68.9
COC(=O)Cc1[nH]n(-c2ccccc2)c(=O)c1C(C)=Nc1ccccc1	aSyn 5UTR act -70.8
CN(C)c1ccc(N=Nc2cccc3ccoc23)cc1	aSyn 5UTR act -136.0
Cc1cc(C(=O)N/N=C/c2ccccc2)c(C)o1	aSyn 5UTR act -69.9
COc1ccc(C2=NOC(CNC(=S)N3CCOCC3)C2)cc1 (stereo not drawn)	aSyn 5UTR act -132
C=CCOc1cccc(CNc2cccc(C(=O)O)c2)c1	aSyn 5UTR act -77
CCn1c(SC(C)C)nnc1-c1cc(-c2ccccc2)sc1N	aSyn 5UTR act -171
O=c1c2ccccc2ncn1-c1ccc2c(c1)OCCO2	aSyn 5UTR act -111
Oc1c(CN2CCCCC2)cc(Br)c2cccnc12	none
CC1CN(C(=O)c2ccccc2)C(=Nc2cccc(S(=O)(=O)N(C)C)c2)S1 (stereo not drawn)	none
CCC(=O)Nc1nc(C)c(-c2csc(Nc3ccccn3)n2)s1	aSyn 5UTR act -122
Cc1ccc(N=Nc2ccc(N)cc2C)c(S(N)(=O)=O)c1	aSyn 5UTR act -80.5
Cc1ccc(OCCSc2ncccn2)c(C)c1	aSyn 5UTR act -77.5
Cc1c(Cc2ccc3c(c2)OCO3)sc(NC(=O)c2ccc3ccccc3c2)c1C(N)=O	aSyn 5UTR act -80
Fc1cccc2sc(N3CCOCC3)nc12	aSyn 5UTR act -80
N#C/C(=C/c1ccc(N2CCCCCC2)o1)c1cccc(F)c1	aSyn 5UTR act -286
N/C(=N\N=C\c1ccc(O)c(O)c1)c1nonc1N	aSyn 5UTR act -130
COc1ccc(/C=C/c2cc(C(F)(F)F)on2)cc1	aSyn 5UTR act -157
CC(C)CCSc1nc(N2CCOCC2)c2c(c1C#N)CC(C)(C)OC2	none
CCOc1ccc2nc(NC(=O)c3ccc(OCC4CCCO4)cc3)sc2c1 (stereo not drawn)	aSyn 5UTR act -99
Cc1cccc(NC(=O)Nc2cccc(C)n2)n1	aSyn 5UTR act -95.4
CCOC(=O)C1(Cc2cccc(OC)c2)CCCN(C(=O)c2cc(C)[nH]n2)C1 (stereo not drawn)	aSyn 5UTR act -130.5
COc1cc(C(c2c(C)[nH][nH]c2=O)c2c(C)[nH][nH]c2=O)ccc1OCc1ccc([N+](=O)[O-])cc1	aSyn 5UTR act -146
Cc1c(C(=O)O)cccc1-c1ccc(/C=N/n2cnnc2)o1	aSyn 5UTR act -79
O=C(Nc1ccc(F)cc1)c1ccc2snnc2c1	aSyn 5UTR act -92
Cc1ccc(C(=O)Nc2ccccc2Sc2ccccc2)cc1	aSyn 5UTR act -62
CN=C(c1ccc(C)cc1)n1c(=S)nc(-c2ccc(C)cc2)n(C)c1=S	aSyn 5UTR act -149
CCCCOC(=O)Nc1cccc(C(=O)OCC)c1	aSyn 5UTR act -68
Cc1cc(C(=O)CN2C(=O)NC3(CCCCC3C)C2=O)c(C)n1Cc1cccs1 (stereo not drawn)	aSyn 5UTR act -165
CCCN1CCC(=O)N(CCSc2ccc(C)cc2)CC1	aSyn 5UTR act -78.9
Clc1ccc(-c2nnc(-c3ccccc3)c(N3CCSCC3)n2)cc1	aSyn 5UTR act -62
CCOC(=O)c1c(NC(=O)c2cc(C)oc2C)sc(C(=O)Nc2ccc(Cl)cc2)c1C	aSyn 5UTR act -102
Clc1ccc(-c2cn3nc4c(nc3n2)CCCC4)cc1	none
COC(=O)N/N=C\c1ccc(-c2cc(Cl)c(Cl)cc2Cl)o1	none
Cc1ccc(C2=NCN(c3ccc(C(=O)O)cc3)C(=S)N2)cc1	aSyn 5UTR act -117
Cc1ccc(O)c(-c2cc(-c3cccc(F)c3)n[nH]2)c1	aSyn 5UTR act -96
O=C(NC1CCCCC1)c1cc(-c2ccco2)on1	aSyn 5UTR act -128
COc1ccc(Nc2nc(-c3cc4cccc(OC)c4oc3=O)cs2)cc1	aSyn 5UTR act -83
C/C(=N/NC(=O)c1ccc2c(c1)OCO2)c1ccc(NC(=O)C(F)(F)F)cc1	aSyn 5UTR act -127
Cc1nc(Nc2nc(-c3ccccc3)cc(=O)[nH]2)nc2ccccc12	aSyn 5UTR act -119.8
Cc1ccc(-c2cc(C(=O)Nc3ccc4c(c3)OCCO4)c3ccccc3n2)cc1	aSyn 5UTR act -74.3
O=C(Nc1ccccc1C(F)(F)F)c1cc(-c2cccc(O)c2)on1	aSyn 5UTR act -142
COC(=O)/C=C1\C(=O)N(c2nc3ccc(OC)cc3s2)C(=S)N1c1ccc(F)cc1	aSyn 5UTR act -69.1
COc1ccc(/C=N/N=C(\N)c2nonc2N)cc1OC	aSyn 5UTR act -93
C=CCSc1ncc(-c2ccccc2)cn1	aSyn 5UTR act -160
C/C(=N\OC(=O)c1cccc(C(F)(F)F)c1)c1sc(-c2ccccc2)nc1C	aSyn 5UTR act -118.6
CCn1ccc(C(=O)Nc2ccccc2SC)n1	aSyn 5UTR act -175
O=C(c1ccc(COc2ccccc2Br)cc1)N1CCCCC1	aSyn 5UTR act -77.4
O=C(CCC1CCCN(C(=O)c2ccc3c(c2)OCCO3)C1)NCc1ccccc1F (stereo not drawn)	aSyn 5UTR act -66
Clc1ccc2c(c1)[C@H]1OCC[C@H]1[C@@H](c1ccco1)N2	aSyn 5UTR act -168
CCn1nnc(NC(=O)c2cccc(-c3cc4ccccc4oc3=O)c2)n1	aSyn 5UTR act -105
Cc1ccc(N=C2c3ccccc3C(=O)C2[N+](=O)[O-])cc1C (stereo not drawn)	aSyn 5UTR act -110
O=C(Nc1nc(-c2cc(F)ccc2F)cs1)c1ccccn1	aSyn 5UTR act -115
Clc1ccccc1OCc1nnc(-c2ccccc2)o1	aSyn 5UTR act -109
COc1ccc(NC(=O)C2C3CC/C=C\CCC32)cc1 (stereo not drawn)	aSyn 5UTR act -140.7
CC(C)CC(=O)Nc1ccc(C(=O)NNC(=S)NC(=O)C2CCCCC2)cc1	none
Cc1ccc(NC(=O)CNC(C)c2ccccc2)cc1 (stereo not drawn)	aSyn 5UTR act -73
CC1CC(C)(C)NC(=S)N1CCCC(=O)Nc1ccc2c(c1)OCCO2 (stereo not drawn)	aSyn 5UTR act -91
O=C(C[n+]1cc(-c2ccc(F)cc2)n2c1CCC2)c1cccs1	aSyn 5UTR act -144
O=C(Nc1ccc([N+](=O)[O-])cc1)c1ccccc1F	aSyn 5UTR act -154
O=C(O)CSc1nc2sc3c(c2c(=O)n1Cc1ccccc1)CCCCC3	aSyn 5UTR act -230
CCc1ccc2c(c1)[C@]1(C(=O)N2)[C@@H]2C(=O)N(Cc3ccccc3)C(=O)[C@@H]2[C@@H]2CCCN21	aSyn 5UTR act -78
O=C(N=C1c2ccccc2CN1c1ccc(F)c(Cl)c1)c1cccnc1Cl	aSyn 5UTR act -105.9
COc1ccc(N(/N=C2\Sc3ccccc3C2=O)C(C)=O)cc1	aSyn 5UTR act -143
